Tau fibril ThT: blocks human tau fibril formation measured by thioflavin T | AID 1460 | Potency, µM (highest dose often 57.4 µM), inactives show at the top dose activity, negative = inhibition, usual class: inhibitors | recombinant tau K18 P301L, heparin-induced fibrillization, ThT fluorescence | hit rate 2.1% among 270,000 | P10636; also: potency is read from the fitted curve at half-maximal effect; nearly all actives have a fitted effect of over 55% in size
Target sequence (P10636 561-689 P618L limits assumed): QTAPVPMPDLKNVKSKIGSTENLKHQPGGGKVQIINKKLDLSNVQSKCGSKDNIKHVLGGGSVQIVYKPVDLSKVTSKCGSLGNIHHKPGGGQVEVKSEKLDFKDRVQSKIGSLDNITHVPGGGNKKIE
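In this qHTS, human K18 P301L tau is incubated with compound and heparin for 6 hr at 37 C, and Thioflavin T fluorescence then reports fibril load.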
Tau FP inhib: blocks human tau fibril formation measured by polarization; P10636; K18 P301L tau heparin fibrillization, Alexa594 FP, 6 h; Potency, µM (titrated, usually from 57.7 µM), for inactives: at the top dose activity, negative = inhibition, hits mostly inhibitors; hit rate 0.39% among 280,000; AID 1468; also: potency is read from the fitted curve at half-maximal effect; nearly all actives have a fitted effect of over 55% in size
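Human tau K18 […] P301L fragment, 15 uM unlabeled plus 0.24 uM Alexa 594-labeled tau (final), with compound and 20 uM heparin in 100 mM sodium acetate pH 7; 6 hr at 37 C, then Alexa 594 FP read.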
Tau fluor cs: counter-screen for tau fibril formation inhibitors | tau K18 P301L Alexa594 fluorescence, heparin fibrillization | Potency, µM (series often up to 57.7 µM), without a hit: at the highest dose activity change, negative = decrease | hit rate 0.93% among 280,000 | AID 1463; also: potency is read from the fitted curve at half-maximal effect; nearly all actives have a fitted effect of over 55% in size
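Human tau K18 P301L (15 uM unlabeled, 0.24 uM Alexa 594-labeled) in 100 mM sodium acetate pH 7 with 20 uM heparin, 6 hr at 37 C. ThT 30 uM added, 1 hr ambient; Alexa 594 FP and total fluorescence read at 555/632 nm.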
Coupling enz: coupling enzyme interference in Giardia aldolase counter-screen | hit rate 0.67% among 290,000 | activity change, negative = inhibition, % at 58.2 µM, hits read low | coupling enzyme system counterscreen, AmpLite Red fluorescence | AID 2472; in the data active = activity change below about -30%
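Coupling enzymes only (glyceraldehyde-3-phosphate) + compound, at 57.5 uM final, 10 min RT; add substrate/coupling/AmpLite Red mix, 20 min RT; fluorescence ex 525/em 598 nm. Actives flag coupling-system interference.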
* marks the source's active call; other numbers are inactive results; ? = inconclusive; . = no result shown; [ ] = another dose, or the depositor's remark. Compounds with a hit are over-represented: about 2.7% of the library has one in this group of screens. Unless noted, calls follow the shape of the dose curve; as a rule, active = well fitted curve in the direction sought with a large enough effect; inconclusive = small, poorly fitted or top-dose-only effect, or another doubt; inactive = no such curve, though single readings can be large; an effect the other way counts as inactive or inconclusive. % is scaled to controls: 0 for no effect and ±100 for the full control effect.

SMILES	Tau fibril ThT	Tau FP inhib	Tau fluor cs	Coupling enz
Cc1cccc(C2NC(=O)c3c(sc(C)c3C)N2)c1O (stereo not drawn)	15.8µM*	-10.4%	-13.6%	-3.7
c1ccc(N2CCN(c3nc(-c4cccs4)nc4ccccc34)CC2)cc1	?	-5.4%	-15.8%	2.3
CCCNC(=O)C1CCC(Cn2c(=O)c3sccc3n(CC(=O)N3CCCC(C)C3)c2=O)CC1 (stereo not drawn)	8.3%	7.8%	9.4%	.
CC(C)CCC[C@@H](C)[C@@H]1CC[C@H]2C3=CC=C4CC(O)CC[C@]4(C)[C@H]3CC[C@@]21C (stereo partly drawn)	.	.	.	-2.2
CCN1C(=O)/C(=C2/C=Cc3ccccc3N2CC)SC1=S	12.6µM*	11.3%	?	-0.8
Cc1[nH]n(C(N)=S)c(=O)c1N=Nc1cccc(C(F)(F)F)c1	.	.	.	6.4
CC1C/C(=C/c2ccncc2)C(=O)/C(=C/c2ccncc2)C1 (stereo not drawn)	8.91µM*	?	-21.9%	2.7
COc1nc(/C=C/N(C)C)c([N+](=O)[O-])c(OC)n1	8.91µM*	-5.5%	?	-0.5
COc1ccc(/C=C/C(=O)c2cc3cccc(OC)c3oc2=O)cc1	7.08µM*	13.7%	-21.8%	-3.0
COc1ccc(N=Nc2n(C)c3ccccc3[n+]2C)cc1	3.16µM*	?	?	-27.1
CC(=O)n1cc(N(C(=O)CCl)c2ccc([N+](=O)[O-])cc2)c2ccccc21	28.2µM*	-7.1%	?	-0.7
CSC1=NS(=O)(=O)c2c(C)nn(C)c2S1	15.8µM*	?	-19.5%	5.7
O=C1NN(c2ccccc2)C(=O)/C1=C/c1ccc(Sc2cccc3ccccc23)o1	12.6µM*	?	14.1µM*[quencher]	2.3
CNc1oc(-c2cccc3ccccc23)nc1C#N	-11.4%	10.6%	-23.0%	1.0
Cc1[nH]c2ccccc2c1CCNS(=O)(=O)c1ccc(S(N)(=O)=O)cc1	.	.	.	3.0
C(=N\Nc1nc(-c2ccccc2)cs1)/c1ccco1	14.1µM*	?	14.1µM*[quencher]	-5.4
COc1ccc(N=Nc2c(N)n[nH]c2N)cc1	14.1µM*	0.7%	-28.6%	2.3
Cc1ccc(NC(=O)CN2C(=O)c3cccnc3Sc3ccccc32)cc1C	-0.3%	1.9%	-7.8%	.
Cc1ccc(Cl)cc1NC(=O)C(C)n1nc(-c2ccccc2)ccc1=O (stereo not drawn)	15.6%	5.0%	-21.8%	.
O=C(C[n+]1ccc(C(=O)N/N=C/c2ccc(OCc3ccccc3)cc2)cc1)c1ccccc1	6.31µM*	0.4%	?	-1.9
O=C(Nc1ccc([N+](=O)[O-])cc1)C1COc2ccccc2O1 (stereo not drawn)	.	.	.	4.5
COc1cc(/C=N/N(C)c2ccccc2)ccc1O	12.6µM*	10.1%	?	-1.9
Cc1ccc2c(c1)c1c(n2C)C(C(N)=O)CCC1 (stereo not drawn)	-13.0%	-5.8%	-3.2%	0.2
O=C(c1cc2ccc3cccnc3c2[nH]1)N1CCN(c2cccc(C(F)(F)F)c2)CC1	?	-8.2%	-15.6%	.
O=C(Nc1ccc(Cl)cc1)/C(=C/c1cccc(O)c1)c1nc2ccccc2s1	20µM*	?	?	1.5
SMILES	Tau fibril ThT	Tau FP inhib	Tau fluor cs	Coupling enz
CCN(CC)c1ccc(N=Nc2nn(C)c(C)c2[N+](=O)[O-])cc1	15.8µM*	10.3%	?	-5.3
O=C(OCC(=O)N1CCCCC1)c1cc2ccccc2cc1O	?	-5.5%	-14.6%	1.7
CCOC(=O)C1(Cc2cccc(F)c2)CCN(C2CCOCC2)CC1	-13.0%	-5.1%	-14.2%	1.1
O=C(N/N=C/c1ccc(O)cc1)c1cccc(N/N=C/c2ccc(O)cc2)c1	5.01µM*	4.7%	14.1µM*[quencher]	-1.6
Cc1ccc(NC(=O)CSc2nc3c(oc4ccccc43)c(=O)n2Cc2ccco2)cc1F	1.2%	-7.2%	-10.7%	.
O=C(NCCc1nc2ccccc2[nH]1)c1cc([N+](=O)[O-])cc([N+](=O)[O-])c1	?	3.0%	-14.9%	2.6
CC/C(C)=N\N=C\c1c(O)n(CC)c2cc(C3=NNC(=O)CC3)ccc12	15.8µM*	-8.8%	-22.6%	-8.8
Cc1[nH]nc(-c2ccc(O)cc2O)c1-c1ccc(Cl)cc1	-15.9%	?	22.4µM*[quencher]	.
C(=N\NC1=Nc2cccc3cccc1c23)/c1ccccn1	2.82µM*	3.8%	?	-14.7
COc1ccc(N/C=C2\C(=O)CCc3c2oc2cc(Cl)c(O)c(Cl)c32)cc1	2.51µM*	15.9%	?	6.1
CSC1=C(C#N)C(c2ccc(C(C)C)cc2)CC(=O)N1 (stereo not drawn)	-6.8%	-0.9%	-7.5%	0.8
COCCCn1c(O)c(/C=C2\N=C(C#N)C(=Nc3ccc(C)cc3)O2)sc1=S	11.2µM*	?	?	-1.2
COc1ccc(/C=C/C(=O)c2c(O)cc(C)oc2=O)c(OC)c1	-16.6%	3.0%	-5.6%	0.2
O=C(Nc1ccc([N+](=O)[O-])c(NC(=O)C2CCCO2)c1)C1CCCO1 (stereo not drawn)	?	-3.4%	-10.9%	-6.8
CC(/C=C1\SC(=S)N(NC(=O)c2ccc(C)cc2)C1=O)=C\c1ccccc1	?	2.6%	-28.5%	-1.4
O=C(N/N=C\c1ccc([N+](=O)[O-])s1)c1cncc(Br)c1	14.1µM*	12.5%	?	0.3
O=C(NCc1ccc(Cl)cc1)C(=O)NCC(c1cccnc1)N1CCN(c2ccccc2)CC1 (stereo not drawn)	-16.3%	3.9%	-11.4%	.
CCN(CC)C(=O)c1c[nH]c2ccc(S(=O)(=O)Nc3cc(C)cc(C)c3)cc2c1=O	-7.3%	-12.7%	-15.2%	1.8
COc1cc(NS(=O)(=O)c2ccc(Nc3nc(-c4ccccc4)cs3)cc2)nc(OC)n1	?	?	12.6µM*[quencher]	5.5
Cc1ccccc1C(=O)Nc1c(C(=O)Nc2cccc(F)c2)oc2ccccc12	1.4%	?	-27.3%	.
Cc1nnc(Sc2cc(NCCCO)c([N+](=O)[O-])c3nonc23)s1	6.31µM*	-14.1%	?	-36.5*
CC(=O)c1ccc(NC(=O)CN2CCN(c3ncccn3)CC2)cc1	-5.6%	-1.9%	-4.7%	-54.8*
COc1ccc(N(CC(=O)NCCSc2ccccn2)S(=O)(=O)c2ccccc2)c(OC)c1	.	.	.	-0.4
CCCCC(=O)Nc1c2c(nn1-c1cccc(C)c1C)CS(=O)(=O)C2	.	.	.	4.1
COc1ccc(CCNC(=O)c2c(O)nc3ccccn3c2=O)cc1OC	-5.8%	-1.4%	-4.4%	.
O=C(CN1c2ccccc2Sc2ccccc21)N/N=C/c1ccccc1	-7.7%	9.2%	?	-3.7
CC#CCN1c2ccccc2[C@]23C[C@@H](C(=O)OC)N(C(=O)COCc4ccccc4)C2=NC(C(=O)OC)=C(C(=O)OC)[C@H]13	-5.4%[11.5 µM]	-5.5%[11.6 µM]	-3.6%[11.6 µM]	2.3
C(=C\c1ccccc1)/C=N/Nc1nc2ccccc2s1	?	-5.6%	10µM*[quencher]	-3.2
C=CCCC(=O)Nc1nc(C)c(-c2csc(Nc3cc(OC)ccc3OC)n2)s1	14.1µM*	12.9%	14.1µM*[quencher]	1.0
Fc1ccc(-n2ncc3c(Nc4ccc5c(c4)OCCO5)ncnc32)cc1	?	9.0%	11.2µM*[quencher]	.
